# Data taken from the supplement of paper PMC10037445.
# Over roughly 2,900 compounds, “NF-kB SEAP reporter activity, fold change vs agonist alone” has its median near 0.99; the highest 2% begin near 2.6. Many of the other results were omitted from the sample, so the highest values are more common in it than they were.
# Assays:
# [1] = system: RAW-Dual; assay: NF-kB SEAP reporter activity, fold change vs agonist alone; higher = enhanced NF-kB activity
# In short: (§1)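 Cytotoxic wells were those whose IncuCyte confluency was below 70% of agonist controls in both mask sets. The cells were RAW-Dual macrophages at 50,000 cells/well in DMEM on 384-well plates, dosed with 50 nL of library stock by pin tool, stimulated with a PRR agonist 1 h later, and kept at 37 °C, 5% CO2 for 20 hours. IRF and NF-κB reporter activity, as fold change over agonist-alone wells, came from supernatant read by QuantiLuc luminescence and QuantiBlue absorbance, respectively.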
# [2] = system: RAW-Dual; assay: NF-kB SEAP reporter activity, fold change vs agonist alone; cytotoxicity flag (confluency mask): not cytotoxic; higher = enhanced NF-kB activity
# In short: as §1
# [3] = system: RAW-Dual; assay: NF-kB SEAP reporter activity, fold change vs agonist alone; cytotoxicity flag (confluency mask): cytotoxic (confluency <70% of control); higher = enhanced NF-kB activity
# In short: as §1
# [4] = library stock concentration (final ~1000-fold dilution): 10 mM, cytotoxicity flag (confluency mask): cytotoxic (confluency <70% of control), agonist: Imiquimod (TLR7) […]
# [5] = library stock concentration (final ~1000-fold dilution): 10 mM, cytotoxicity flag (confluency mask): cytotoxic (confluency <70% of control), agonist: MPLA (TLR4) […]
# [6] = library stock concentration (final ~1000-fold dilution): 10 mM, cytotoxicity flag (confluency mask): not cytotoxic, agonist: Imiquimod (TLR7) […]
# [7] = library stock concentration (final ~1000-fold dilution): 10 mM, cytotoxicity flag (confluency mask): not cytotoxic, agonist: MPLA (TLR4) […]
# [8] = agonist: ODN 1826 (TLR9) 0.5 ug/mL
# [9] = agonist: Pam2CSK4 (TLR2/6) 0.1 ug/mL
# [10] = agonist: Pam3CSK4 (TLR2/1) 0.1 ug/mL
# [11] = library stock concentration (final ~1000-fold dilution): 2 mM, cytotoxicity flag (confluency mask): not cytotoxic, agonist: Imiquimod (TLR7) […]
# [12] = library stock concentration (final ~1000-fold dilution): 2 mM, cytotoxicity flag (confluency mask): not cytotoxic, agonist: MPLA (TLR4) […]
smiles,measurement,setting,value
CCN(CC)CCOc1ccc(Nc2ncc3cc(-c4c(Cl)cccc4Cl)c(=O)n(C)c3n2)cc1,NF-kB SEAP reporter activity,[1]; [4],0.492
same,NF-kB SEAP reporter activity,[1]; [5],0.332
c1ccc(C(c2ccccc2)N2CCN(Cc3ccc4c(c3)OCO4)CC2)cc1,NF-kB SEAP reporter activity,[1]; [6],1.19
same,NF-kB SEAP reporter activity,[1]; [7],0.686
c1ccc(C(c2ccccc2)N2CCN(Cc3ccc4c(c3)OCO4)CC2)cc1 (library stock concentration (final ~1000-fold dilution): 10 mM),NF-kB SEAP reporter activity,[2]; agonist: LPS (TLR4) 0.1 ug/mL,0.717
same,NF-kB SEAP reporter activity,[2]; [8],0.728
same,NF-kB SEAP reporter activity,[2]; [9],1.38
same,NF-kB SEAP reporter activity,[2]; [10],0.699
O=c1ncnc2[nH][nH]cc1-2,NF-kB SEAP reporter activity,[1]; [6],0.925
same,NF-kB SEAP reporter activity,[1]; [7],1.08
O=c1ncnc2[nH][nH]cc1-2 (library stock concentration (final ~1000-fold dilution): 10 mM),NF-kB SEAP reporter activity,[2]; agonist: LPS (TLR4) 0.1 ug/mL,0.941
same,NF-kB SEAP reporter activity,[2]; [8],1.03
same,NF-kB SEAP reporter activity,[2]; [9],1.06
same,NF-kB SEAP reporter activity,[2]; [10],1.16
C=C(C)C1CCC2(C)CCC3(C)C(CCC4C5(C)CCC(O)C(C)(C)C5CCC43C)C12 (centres undefined),NF-kB SEAP reporter activity,[1]; [11],1
same,NF-kB SEAP reporter activity,[1]; [12],1.05
C=C(C)C1CCC2(C)CCC3(C)C(CCC4C5(C)CCC(O)C(C)(C)C5CCC43C)C12 (centres undefined) (library stock concentration (final ~1000-fold dilution): 2 mM),NF-kB SEAP reporter activity,[2]; agonist: LPS (TLR4) 0.1 ug/mL,1.25
same,NF-kB SEAP reporter activity,[2]; [8],0.949
same,NF-kB SEAP reporter activity,[2]; [9],1.06
same,NF-kB SEAP reporter activity,[2]; [10],0.917
CC(C)COCC(CN(Cc1ccccc1)c1ccccc1)N1CCCC1.Cl.O (centres undefined) (library stock concentration (final ~1000-fold dilution): 10 mM),NF-kB SEAP reporter activity,[3]; agonist: LPS (TLR4) 0.1 ug/mL,0.71
same,NF-kB SEAP reporter activity,[3]; [8],1.2
same,NF-kB SEAP reporter activity,[3]; [9],0.673
same,NF-kB SEAP reporter activity,[3]; [10],1.09
CC(C)COCC(CN(Cc1ccccc1)c1ccccc1)N1CCCC1.Cl.O (centres undefined),NF-kB SEAP reporter activity,[1]; [4],0.745
same,NF-kB SEAP reporter activity,[1]; [5],1.24
CC(Oc1ccc2[nH]nc(/C=C/c3cnn(CCO)c3)c2c1)c1c(Cl)cncc1Cl (centres undefined) (library stock concentration (final ~1000-fold dilution): 10 mM),NF-kB SEAP reporter activity,[3]; agonist: LPS (TLR4) 0.1 ug/mL,0.225
same,NF-kB SEAP reporter activity,[3]; [8],0.187
same,NF-kB SEAP reporter activity,[3]; [9],0.0607
same,NF-kB SEAP reporter activity,[3]; [10],0.139
CC(Oc1ccc2[nH]nc(/C=C/c3cnn(CCO)c3)c2c1)c1c(Cl)cncc1Cl (centres undefined),NF-kB SEAP reporter activity,[1]; [4],0.251
same,NF-kB SEAP reporter activity,[1]; [5],0.215
CC1(c2nc3c(C(N)=O)cccc3[nH]2)CCCN1 (centres undefined) (library stock concentration (final ~1000-fold dilution): 10 mM),NF-kB SEAP reporter activity,[2]; agonist: LPS (TLR4) 0.1 ug/mL,1.14
same,NF-kB SEAP reporter activity,[2]; [8],0.972
same,NF-kB SEAP reporter activity,[2]; [9],0.955
same,NF-kB SEAP reporter activity,[2]; [10],0.991
CC1(c2nc3c(C(N)=O)cccc3[nH]2)CCCN1 (centres undefined),NF-kB SEAP reporter activity,[1]; [6],1.05
same,NF-kB SEAP reporter activity,[1]; [7],0.99
C=CC(=O)Nc1cc(Nc2nccc(-n3cc(CN(C)C)c(-c4ccccc4)n3)n2)c(OC)cc1N1CCOCC1,NF-kB SEAP reporter activity,[1]; [11],1.12
same,NF-kB SEAP reporter activity,[1]; [12],1.02
C=CC(=O)Nc1cc(Nc2nccc(-n3cc(CN(C)C)c(-c4ccccc4)n3)n2)c(OC)cc1N1CCOCC1 (library stock concentration (final ~1000-fold dilution): 2 mM),NF-kB SEAP reporter activity,[2]; agonist: LPS (TLR4) 0.1 ug/mL,1.37
same,NF-kB SEAP reporter activity,[2]; [8],0.945
same,NF-kB SEAP reporter activity,[2]; [9],0.927
same,NF-kB SEAP reporter activity,[2]; [10],1.01
